Hits are enriched below; roughly 11% of the tested compounds scored in any of these assays.
FLuc inh: inhibitors of firefly (Photinus pyralis) luciferase; P08659; purified P. pyralis luciferase, luminescence, biochemical; Potency, µM (series often up to 115 µM), usual class: inhibitors; 76,000 tested, 2.5% active; further: on the % scale 0 is the no-effect control and ±100 the full control effect; nearly all actives have a fitted effect of over 65% in size
Target sequence (P08659 whole entry, looked up): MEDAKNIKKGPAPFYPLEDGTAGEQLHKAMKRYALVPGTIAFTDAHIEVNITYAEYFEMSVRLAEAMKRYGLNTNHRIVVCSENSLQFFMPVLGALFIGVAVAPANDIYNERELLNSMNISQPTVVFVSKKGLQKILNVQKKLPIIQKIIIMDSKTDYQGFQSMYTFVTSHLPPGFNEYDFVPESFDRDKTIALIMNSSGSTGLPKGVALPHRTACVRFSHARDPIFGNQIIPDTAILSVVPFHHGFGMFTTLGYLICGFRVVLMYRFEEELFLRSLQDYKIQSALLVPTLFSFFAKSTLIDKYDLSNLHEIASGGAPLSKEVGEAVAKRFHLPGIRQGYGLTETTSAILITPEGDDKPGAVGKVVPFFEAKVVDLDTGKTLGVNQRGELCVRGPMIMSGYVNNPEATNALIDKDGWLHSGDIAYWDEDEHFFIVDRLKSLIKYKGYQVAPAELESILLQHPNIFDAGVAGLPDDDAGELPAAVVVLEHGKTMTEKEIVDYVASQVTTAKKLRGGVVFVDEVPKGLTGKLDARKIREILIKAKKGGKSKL
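Purified 10nM P. pyralis luciferase with 10uM D-luciferin and 10uM ATP in 50mM Tris acetate pH 7.5, 10mM Mg acetate, 0.01% Tween-20, 0.05% BSA. qHTS titration; luminescence read by CCD imager.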
HEK293 tox: kills HEK 293 cells; AID 1345083; 94,000 tested, 6.6% active; HEK 293 viability, ATP luminescence (CellTiter-Glo), 48-72 h; Potency, µM (highest dose often 115 µM), without a hit: top-dose activity change, negative = cytotoxicity, actives largely listed as inhibitors; further: on the % scale 0 is the no-effect control and ±100 the full control effect; nearly all actives have a fitted effect of over 60% in size
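Luminescence from cellular ATP, measured with CellTiter-Glo, indicates HEK 293 viability. Cells plated at 250 cells/well are treated with compound for 48 or 72 hr at 37 degree Celsius before reagent addition.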
hNpr1 antagonist: human Npr1 receptor antagonism; P16066; HEK293 hNpr1 GloSensor cGMP, ANP-stimulated luminescence; Potency, µM (titrated, usually from 46.3 µM), inactives show top-dose activity change, negative = inhibition, actives largely listed as inhibitors; 76,000 tested, 1.6% active; AID 1347048; calls by dose curve; further: on the % scale 0 is the no-effect control and ±100 the full control effect; nearly all actives have a fitted effect of over 60% in size
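Compound pre-incubated 30 min at room temperature on GloSensor-loaded HEK293 cells stably carrying hNpr1 and the pGS-40F cGMP biosensor. Stimulation uses hNppA at 0.1 nM final; luminescence is taken at baseline and 20 min post-agonist.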
NIH3T3 tox: NIH 3T3 cell cytotoxicity | NIH 3T3 viability, CellTiter-Glo ATP luminescence, 48-72 h | Potency, µM (titrated, usually from 96.7 µM), inactives show at the highest dose activity change, negative = cytotoxicity, most hits filed as inhibitors | 94,000 tested, 4.3% active; further: on the % scale 0 is the no-effect control and ±100 the full control effect; nearly all actives have a fitted effect of over 55% in size
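NIH 3T3 cells at 400 cells/well received 23 nL of compound by pintool and were incubated 48 or 72 h at 37 °C. Viability was read as ATP-coupled CellTiter-Glo luminescence.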
Npr1 antag conf: hNpr1 antagonism, confirmation assay; shares compounds with hNpr1 antagonist; HEK293 hNpr1 cGMP GloSensor luminescence, ANP-stimulated; Potency, µM (top dose mostly 57.6 µM), inactives show top-dose activity change, negative = inhibition, most hits filed as inhibitors; 1,400 tested, 76% active; calls by dose curve; further: nearly all actives have a fitted effect of over 70% in size
NPR2 antag: hNpr2 antagonism, selectivity versus Npr1. shares compounds with hNpr1 antagonist. HEK293 hNpr2 GloSensor cGMP luminescence, CNP-stimulated. Potency, µM (doses to about 57.6 µM), inactives show at the top dose activity change, negative = inhibition, actives largely listed as inhibitors. 1,400 tested, 67% active. AID 1347046; calls by dose curve; further: nearly all actives have a fitted effect of over 70% in size
FLuc inh counter: inhibits firefly luciferase, false Npr1 antagonist flag | shares compounds with hNpr1 antagonist | purified FLuc enzyme, luminescence, Km substrate | Potency, µM (series often up to 57.6 µM), without a hit: at the top dose activity change, negative = inhibition, most hits filed as inhibitors | 1,400 tested, 0.7% active | AID 1347047; further: 0% is about no effect
GloSensor cGMP: reduces cGMP signal in GloSensor control cells. shares compounds with hNpr1 antagonist. HEK293 GloSensor cGMP, SNP-stimulated, luminescence. Potency, µM (titrated, usually from 57.6 µM), without a hit: top-dose activity change, negative = inhibition, hits mostly inhibitors. 1,400 tested, 69% active. AID 1347051; calls by dose curve; further: on the % scale 0 is the no-effect control and ±100 the full control effect; nearly all actives have a fitted effect of over 70% in size
Active calls of the source: *; [ ] = remark or other dose. Unless noted, the call rests on the fitted dose curve; in most records, active means well fitted curve in the direction sought with a large enough effect; inconclusive means small, poorly fitted or top-dose-only effect, or another doubt; inactive means no such curve, though single readings can be large; an effect the other way counts as inactive or inconclusive. Potency means the concentration at half of the fitted maximal effect.

`COCCNC(=O)c1nc2c(o1)CCN(Cc1ccc(OC)cc1)CC2` gave FLuc inh inactive, HEK293 tox inconclusive, hNpr1 antagonist -2%[70.6 µM] and NIH3T3 tox inconclusive.
For COc1ccccc1-c1cc(C(=O)N2CCN(C(C)=O)CC2)c2cnn(C)c2n1 the results were HEK293 tox -9% and NIH3T3 tox -18%.
Screening Clc1ccccc1C1(c2ccnc(NC3CC3)n2)CCNCC1 returned FLuc inh inactive, HEK293 tox inconclusive, hNpr1 antagonist -10% and NIH3T3 tox inconclusive.
Screening O=C(NCCc1ccc(F)cc1)C1CCCN1C(=O)c1cccc(-c2ccccn2)c1 (centres undefined) returned HEK293 tox -2% and NIH3T3 tox -22%.
Screening CC(=O)Nc1cc(C2CCCC2)nn1C returned HEK293 tox -10%[230 µM] and NIH3T3 tox -20%[174 µM].
`Cc1nn2c(c1-c1ccccc1C(C)C)N(CCC(C)C)CCC2` gave FLuc inh inactive, HEK293 tox 11µM*, hNpr1 antagonist 2.5µM*, NIH3T3 tox 8.9µM*, Npr1 antag conf 1.6µM*, NPR2 antag 2.5µM*, FLuc inh counter -10%[86.2 µM] and GloSensor cGMP 1.8µM*.
`COCc1nc(-c2ccc(OC3CN(S(=O)(=O)c4ccccc4C)C3)cc2)no1` gave FLuc inh inactive, HEK293 tox 14µM*, hNpr1 antagonist 11µM*, NIH3T3 tox inconclusive, Npr1 antag conf 12µM*, NPR2 antag 19µM*, FLuc inh counter 1% and GloSensor cGMP 15µM*.
CCN1CCN(C(=O)c2cc(-c3ccc(F)cc3)c3nncn3n2)CC1 was read as HEK293 tox -10% and NIH3T3 tox -19%.
CCc1ccc(CN2CCCC23Cc2ccccc2CNC3=O)s1 (centres undefined) was read as HEK293 tox inconclusive, NIH3T3 tox inconclusive, Npr1 antag conf -21%, NPR2 antag -5%, FLuc inh counter 4% and GloSensor cGMP 0%.
`O=C(NCCC1=CCCCC1)C1CCN(C(=O)c2ncn3c2COC(c2ccc(Cl)cc2)C3)CC1` (centres undefined) gave FLuc inh inconclusive, HEK293 tox inconclusive, hNpr1 antagonist -2% and NIH3T3 tox -24%.
For Cn1nc(C2CC2)n(C2CCN(C(=O)CC3CCCC3)CC2)c1=O the results were HEK293 tox inactive and NIH3T3 tox -16%.
COc1cccc(S(=O)(=O)N2CCn3nnc(CCC(=O)N4CCOCC4)c3C2)c1 was read as HEK293 tox -18% and NIH3T3 tox -21%.
Screening COc1ccccc1NC(=O)Cn1c(N2CCc3ccccc3C2)nc(C)cc1=O returned FLuc inh inactive, HEK293 tox inconclusive, hNpr1 antagonist -23%, NIH3T3 tox inconclusive, Npr1 antag conf -23%, NPR2 antag -14%, FLuc inh counter -3% and GloSensor cGMP -10%.
CCNC(=O)N1Cc2[nH]cnc2C[C@H]1c1nc(-c2ccc(OC(F)(F)F)cc2)no1 was read as FLuc inh inconclusive, HEK293 tox inconclusive, hNpr1 antagonist 2%[70.6 µM] and NIH3T3 tox inconclusive.
`COc1ccc(CN2CCCCC23Cc2ccccc2CNC3=O)c(OC)n1` (centres undefined) gave HEK293 tox inconclusive, NIH3T3 tox inconclusive, Npr1 antag conf inconclusive, NPR2 antag 17µM*, FLuc inh counter -1% and GloSensor cGMP 4%.
Screening COc1cccc(-c2noc(CC3CCN(C(=O)COc4cccc(C)c4)CC3)n2)c1 returned FLuc inh inactive, HEK293 tox inconclusive, hNpr1 antagonist 20µM*, NIH3T3 tox inconclusive, Npr1 antag conf inconclusive, NPR2 antag 31µM*, FLuc inh counter 2% and GloSensor cGMP 39µM*.
CCOC1CCOC2(CCN(C(=O)c3nn(C)c4ccccc34)CC2)C1 (centres undefined) was read as FLuc inh inactive, HEK293 tox 0%, hNpr1 antagonist -8% and NIH3T3 tox 2%.
Screening O=C(NC1CCCCCCC1)c1nnn2c1COC(c1ccc(F)cc1)C2 (centres undefined) returned FLuc inh inactive, HEK293 tox inconclusive, hNpr1 antagonist inconclusive, NIH3T3 tox inconclusive, Npr1 antag conf inconclusive, NPR2 antag inconclusive, FLuc inh counter -1% and GloSensor cGMP inconclusive.
For Cc1cccc(S(=O)(=O)N2CCCC(Cn3c(C)nc4cccnc43)C2)c1 (centres undefined) the results were FLuc inh inactive, HEK293 tox inconclusive, hNpr1 antagonist -25% and NIH3T3 tox inconclusive.
For COc1ccc(-c2ccccc2C(=O)NC2CCOCC2)nn1 the results were HEK293 tox -4%[172 µM] and NIH3T3 tox -7%[138 µM].

Source: PubChem BioAssay (National Center for Advancing Translational Sciences (NCATS))
